CtBP-E1A inh – inhibitors of CtBP/E1A interaction; AlphaScreen GST-E1A/His-CtBP binding, 1536-well; hits give low values; activity change, % (concentration not given with the values); hit rate 0.49% among 340,000; AID 651724; in the data active = activity change below about -65%; inconclusive = mostly about -30% to -63%
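Homogeneous bead-based format: GST-tagged E1A captured on glutathione donor beads, His-tagged CtBP on nickel acceptor beads; compounds precede bead addition by 2 h at 37 °C.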
PKM2 activator – increases activity of human pyruvate kinase M2. AID 1631. P14618. hit rate 0.34% among 260,000. purified PKM2, Kinase-Glo ATP luminescence, activation; response scale: 0% is enzyme alone, no compound. Potency, µM (titrated, usually from 57.5 µM), for the others: at the highest dose activation, most hits filed as activators; also: potency is read from the fitted curve at half-maximal effect; nearly all actives have a fitted effect of over 55% in size
Target sequence (P14618 whole entry, looked up): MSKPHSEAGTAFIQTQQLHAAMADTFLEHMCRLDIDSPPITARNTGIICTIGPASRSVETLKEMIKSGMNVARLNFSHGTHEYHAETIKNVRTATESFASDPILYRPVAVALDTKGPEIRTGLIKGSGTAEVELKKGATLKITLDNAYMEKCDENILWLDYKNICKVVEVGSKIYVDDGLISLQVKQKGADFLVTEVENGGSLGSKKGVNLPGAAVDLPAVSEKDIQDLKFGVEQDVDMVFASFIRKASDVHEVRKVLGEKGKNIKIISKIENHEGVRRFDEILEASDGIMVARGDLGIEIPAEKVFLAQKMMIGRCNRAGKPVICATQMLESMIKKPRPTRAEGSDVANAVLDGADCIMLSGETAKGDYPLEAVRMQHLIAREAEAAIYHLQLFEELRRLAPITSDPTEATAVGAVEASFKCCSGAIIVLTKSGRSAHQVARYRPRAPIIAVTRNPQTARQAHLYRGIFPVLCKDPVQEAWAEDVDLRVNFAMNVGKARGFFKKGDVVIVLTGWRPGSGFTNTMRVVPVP
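Purified hPK-M2 (>95%) run at intermediate activity with 0.1 mM ADP and 0.5 mM PEP in 50 mM imidazole pH 7.2, KCl, MgCl2; 1 h room temperature. ATP formed read by Kinase-Glo luminescence; normalized to uninhibited and no-enzyme controls.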
RORgamma inh – blocks mouse ROR gamma transcriptional activity | P51450 | Drosophila S2 Gal4-RORgamma UAS-luciferase reporter, 20 h | Potency, µM (highest dose often 53.6 µM), for the others: at the highest dose activity change, negative = inhibition, hits mostly inhibitors | hit rate 5.4% among 310,000 | AID 2551; also: potency is read from the fitted curve at half-maximal effect; nearly all actives have a fitted effect of over 60% in size
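Using a luciferase readout, inhibitors were identified by reduced reporter activity in Drosophila cells coexpressing a copper-inducible Gal4–ROR gamma fusion and UAS-driven Photinus luciferase, incubated 20 hr after 700 uM copper sulfate.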
Six1-Eya2 blk – inhibitors of human Six1/Eya2 interaction. Q15475+O00167. AlphaScreen GST-Six1/His-Eya2 binding, biochemical; hits give low values. activity change, % (concentration not given with the values). hit rate 0.56% among 360,000; in the data active = activity change below about -65%; inconclusive = mostly about -30% to -63%
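Homogeneous AlphaScreen proximity assay pairing GST-Six1 with His-tagged Eya2 (added as 5X mix: 250 nM and 500 nM) in 50 mM Tris pH 8.0, 300 mM NaCl, 1 mM TCEP. Glutathione donor and nickel acceptor beads; 1 h, 37 °C, dark.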
VP16 counter – Gal4-VP16 reporter inhibition counter-screen; Potency, µM (highest dose often 53.6 µM), without a hit: top-dose activity, negative = inhibition, usual class: inhibitors; hit rate 3.5% among 310,000; Drosophila S2 Gal4-VP16 UAS-luciferase, luminescence, 20 h; AID 2546;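 also: Gal4-VP16 expression switched on by copper sulfate through the metallothionein promoter; potency is read from the fitted curve at half-maximal effect; nearly all actives have a fitted effect of over 50% in size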
* hit, by the source's call; ? = inconclusive; nt = no result given; [ ] = another dose, or the depositor's remark. In the library only some 5.6% were active in any assay of this set; here they are far more common. Unless noted, calls follow the shape of the dose curve; as a rule, active = well fitted curve in the direction sought with a large enough effect; inconclusive = small, poorly fitted or top-dose-only effect, or another doubt; inactive = no such curve, though single readings can be large; an effect the other way counts as inactive or inconclusive. % is scaled to controls: 0 for no effect and ±100 for the full control effect.

SMILES	CtBP-E1A inh	PKM2 activator	RORgamma inh	Six1-Eya2 blk	VP16 counter
CC(=O)Nc1ccc(/C(C)=N/Nc2nc(Nc3cccc4ccccc34)nc(N3CCOCC3)n2)cc1	-13	?	5.6µM*	-13	11µM*
O=C(NC(=S)Nc1nc2ccccc2s1)c1cccs1	-3	1%	?	1	?
CC1C2CC(C/C2=N/NC(=O)c2cccs2)C1(C)C (stereo unspecified)	-8	2%	?	-2	2µM*
CC1CCN(CCCNC(=O)C2CCN(S(=O)(=O)N3CCC4(CC3)OCCO4)CC2)CC1	1	-7%	-24%	1	1%
Cc1ccc(Oc2c(C(N)=O)cc([N+](=O)[O-])cc2[N+](=O)[O-])cc1	3	0%	2.8µM*	6	2.5µM*
COc1ccc(Cl)cc1NC(=S)NC1CCCC1	nt	-1%	10µM*	-8	7.1µM*
O=c1c(O)c(-c2cccs2)oc2ccccc12	-7	1%	22µM*	10	0%[0.365 µM]
CS(=O)(=O)N1CCC2(CCN(c3ccccn3)CC2)CC1	nt	nt	-5%	nt	-1%
COc1ccc(S(=O)(=O)N2CCCCC2)cc1C(=O)N1CCCCCC1	8	nt	nt	2	nt
CCCOc1ccc(N)cc1N	-15	4%	4.5µM*	-13	?
O=C(N/N=C/c1ccc(Br)o1)/C(=C/c1ccc([N+](=O)[O-])cc1)NC(=O)c1ccccc1	8	0%	10µM*	-19	?
CCOC(=O)Cn1cc(C#N)c2ccccc21	5	-2%	23%	5	3%
O=C(CSC(=S)N1CCCC1)N/N=C/c1c(O)[nH]c(=S)[nH]c1=O	-93*	nt	nt	-91*	nt
S=c1[nH]nc(C2CCCCC2)n1/N=C/c1c(Cl)cccc1Cl	-6	nt	?	1	?
CCN1C(=O)/C(=C2/C=Cc3ccccc3N2CC)SC1=S	nt	-7%	1%	-84*	11%
O=c1c(Cl)cc(Cl)nn1-c1ccccc1	1	-4%	14µM*	1	?
Cc1cc(NC(=O)CN2CCOCC2)n(-c2nc3ccccc3s2)n1	3	-4%	3.5µM*	0	1%
NC(=O)N/N=C/c1ccc(-c2cccc(C(F)(F)F)c2)o1	-1	7%	31%	-4	-2%
Nc1nc(-c2ccccn2)nc(N)c1Cc1ccccc1F	-90*	-3%	6.3µM*	-74*	1%
O=[N+]([O-])c1ccc(Sc2ncc3ccccn23)nc1	nt	18%	-42%	-4	?
Cc1nn(CC(=O)NCCc2cccs2)c(=O)c2cc3ccccc3n12	nt	nt	-18%	-1	-3%
CC(C)(C)OC(=O)CNC(=O)c1nc[nH]c1C(=O)N1CCN(c2ccccc2)CC1	1	-1%	13µM*	-1	-24%
CCCCOC1CC(c2ccc(OCc3ccc(OC)cc3)c(OC)c2)N(C)O1 (stereo unspecified)	5	3%	20%	-17	6%
O=[N+]([O-])c1ccc(Sc2n[nH]c(-c3ccc(Cl)cc3Cl)n2)nc1	-30	1%	0.89µM*	?	7.1µM*
Cc1c(CCC(=O)N[C@@H](C)C(=O)O)c(=O)oc2cc3occ(-c4ccccc4)c3cc12	-77*	nt	-13%	?	-21%
SMILES	CtBP-E1A inh	PKM2 activator	RORgamma inh	Six1-Eya2 blk	VP16 counter
CC(O)(Cc1cccnc1)c1cccs1 (stereo unspecified)	8	nt	nt	13	nt
Cc1ccc(NC(=S)NCCc2c[nH]c3ccccc23)c(C)c1	nt	9%	7.9µM*	-2	18µM*
C[C@@H]1C(SC2Cn3cnc[n+]3C2)=C(C(=O)[O-])N2C(=O)[C@H]([C@@H](C)O)[C@@H]12 (stereo partly specified)	nt	nt	12%[10 µM]	nt	-7%
CCCCn1c(C(C)NC(=O)COC)nc2ccccc21 (stereo unspecified)	-2	5%	-4%	12	0%
COc1ccc(-c2nnc(SC)o2)c(OC)c1	-5	2%	1%	5	-7%
N#C/C(=C\c1ccc(C#N)cc1)C(=O)c1ccccc1	nt	22µM*	?	-3	?
C[N+](C)(C)CCCNC(=O)c1ccc(/C=N/O)nc1	?	-4%	-4%	-69*	1%
N#C/C(=N\Nc1ccc(S(=O)(=O)N2CCOCC2)cc1)C(N)=S	-11	16%	?	-1	-2%
CCOC(=O)c1c(-c2cccs2)csc1NC(=O)CSc1ncn[nH]1	-5	28µM*	?	-9	?
Cc1cccc(OCCCCCn2ccnc2)c1C	-12	5%	?	-6	?
CC(NC(=O)c1ccncc1)c1ccc(Cl)cc1Cl (stereo unspecified)	1	nt	15%	4	2%
COc1ccccc1NC(=S)NN=C(C)c1ccccn1	-81*	nt	nt	-72*	nt
COc1cc(C2C(C#N)=C(N)OC3=C2C(=O)CC(C)(C)C3)ccc1OCCN1CCOCC1 (stereo unspecified)	3	2%	-14%	0	-15%
O=C(Nc1ccn(CCCNCCCN2CCCC2=O)c(=O)n1)OCc1ccccc1	28	nt	nt	16	nt
CC(O)(c1ccc(F)c(F)c1)c1nc(-c2ccc3ccccc3c2)cs1 (stereo unspecified)	0	nt	nt	-2	nt
CCOC(=O)C1=NN(C(=O)c2cccc(Br)c2)C(O)(C(C)(C)C)C1 (stereo unspecified)	nt	0%	14µM*	nt	?
COC(=O)c1sccc1NC(=S)Nc1ccc(F)cc1	-7	2%	13µM*	-12	?
Cc1cc(C)nc(NN=CC2=C(N3CCOCC3)/C(=C/c3ccc(Cl)cc3)CC2)n1	-7	nt	nt	-2	nt
Cc1ccn2c(c1)nc(=S)n2C(=O)c1ccccc1	-5	-24%	4µM*	-4	2.5µM*
O=C(/C=C/c1cccs1)NC(=S)Nc1ccccc1	-2	-3%	3.2µM*	-1	8.9µM*
CN(c1ccccc1)S(=O)(=O)c1cccc(NC(=O)C2CC(=O)N(Cc3ccccc3)C2)c1 (stereo unspecified)	nt	-3%	31%	-4	8%
c1ccc(-c2noc(C3CCC3)n2)nc1	0	-12%	5%	2	16%
Cc1ccc(OCc2cnc(Cl)s2)c(C)c1	44	7%	-13%	24	-11%
c1cncc(-c2cncnc2NC2CCNCC2)c1	nt	nt	26%	nt	-6%
Cc1cc2nc(/N=C(\N)NC(=O)C(C)C)nc(C)c2cc1C	2	4%	-33%	-14	-1%
